Data on 96 molecules can be found in PubChem BioAssay AID2315 (National Center for Advancing Translational Sciences (NCATS), 2010).

Hit rate of the full screen: of about 290,000 compounds, about 27,000 (9.3%) were called active. The sample as a whole holds a higher share of actives than the screen did. A number with no mark means an inactive call. Rule as the data show it: active = inhibition mostly above about 28% (no sharp cut-off); inactive = mostly below about 43%.

A short description of this experiment: A qHTS for Small Molecule Inhibitors of Shiga Toxin. Also: 0% is about no effect. The settings on record: Vero cells, Shiga toxin protein synthesis inhibition reporter; at 38.7 µM, active compounds read high.
As to `O=C(Nc1ccccc1C(=O)Nc1ccncc1)c1ccc([N+](=O)[O-])cc1`, the inhibition was -5.25%.

Consider `O=C(Nc1ccc(-c2cscn2)cc1)C1CCCN(Cc2ccc(CO)o2)C1` (stereo unspecified), for which the inhibition is 7.25%.

For the molecule `COc1ccc(-n2ncc3c2CC(C)(C)CC3NC(=O)CCc2c(C)noc2C)cc1` (stereo unspecified), the inhibition was 27.2%.

With `CCSc1nnc(NC(=O)c2ccc(C)cc2)s1`, the inhibition is 71.3% (active).

As to `CC(=O)Nc1ccc(S(=O)(=O)NC2Cc3ccccc3C2)cc1`, the inhibition was -3.63%.

On to `Cc1cc(NC(=O)CSc2nc(C(C)C)nc3sc4c(c23)CCC(C)C4)no1` (stereo unspecified), for which the inhibition was 22.7%.

In the case of `COCCn1c(=NC(=O)c2ccccc2[N+](=O)[O-])sc2cc(S(C)(=O)=O)ccc21`, the inhibition was 21.4% (active).

Regarding `COc1cccc(NC(=O)Cn2c3ccc(F)cc3c3nc4n(c(=O)c32)CCS4)c1`, the inhibition was -1.58%.

With `COc1cc(OC)cc(-c2nnc(SCC(=O)Nc3ccc(C(=O)O)cc3)s2)c1`, the inhibition is -9.81%.

For the molecule `CC1CN(S(=O)(=O)c2cccc(C(F)(F)F)c2)CN1C(=O)N1CCOCC1` (stereo unspecified), the inhibition is 29.9%.

With `CCc1cccc(C)c1NS(=O)(=O)c1cc(Br)cnc1N`, the inhibition is -8.52%.

With `CC(NC(=O)COc1cccnc1[N+](=O)[O-])c1ccc(Cl)cc1Cl` (stereo unspecified), the inhibition was -9.36%.

As to `CC(=O)N1CCc2cc(S(=O)(=O)NC3CCCCC3)ccc21`, the inhibition is -2.55%.

With `Cc1ccccc1NC(=O)CN1C(=O)N/C(=C\c2cccn2-c2cccc(C(=O)O)c2)C1=O`, the inhibition was -13.8%.

In the case of `Cc1cc(C(=O)OCC(=O)Nc2nnc(C(C)C)s2)c2ccccc2n1`, the inhibition was -2.62%.

Take `Cc1[nH]n(-c2cccc(Cl)c2)c(=O)c1-c1ccc(Cl)cc1`: the inhibition was 34.8%.

Regarding `O=C(CSCc1ccccc1)Nc1ccccc1`, the inhibition is 50.8% (active).

As for `O=C1CCN(C(=S)NCCc2ccccc2)CC1`, the inhibition is 35.2%.

As to `Fc1cccc(Cl)c1COc1ccc(-c2nnco2)cc1`, the inhibition is 30.1%.

For `COc1ccc(-n2ncc3c2CC(C)(C)CC3NC(=O)CCc2c(C)nn(C)c2C)cc1` (stereo unspecified), the inhibition was -7.46%.

With `Cc1cc(=O)n2[nH]c(-c3cccc(Cl)c3)cc2n1`, the inhibition is 39.8%.

Consider `Cc1ccc(-c2csc(N3CCN(c4cc5c(cc4Cl)nc(-c4ccncc4)n5CCOCCO)CC3)n2)cc1`, for which the inhibition is -3.86%.

Take `NC(=O)Cc1ccc2sc(-c3ccccc3)nc2c1`: the inhibition is 79.9% (active).

Consider `COc1ccc(-c2csc(NC(=O)COC(=O)Cc3ccc(Cl)cc3Cl)n2)cc1`, for which the inhibition is 64% (active).

For the molecule `COc1ccc(-n2c(O)c(C(C)=Nc3ccc4c(c3)CCC4)c(=O)[nH]c2=O)cc1`, the inhibition was -5.66%.

In the case of `Cc1ccc(F)cc1NC(=O)c1ccc2c(c1)OCO2`, the inhibition was 43.8% (active).

Regarding `Cc1ccc(COc2ccc(C(=O)NN)cc2)cc1`, the inhibition was 30.5%.

As to `O=C(Nc1cccc([N+](=O)[O-])c1)Nc1ccc(Cl)cn1`, the inhibition was 0.898%.

With `O=C(NC1CCCC1)C1CC(=O)N(c2ccc(F)cc2)C1` (stereo unspecified), the inhibition is -11.9%.

As for `Cc1nn(CC2CC2)c(=O)n1N(C)c1ncc(C(F)(F)F)cc1Cl`, the inhibition was -23.8%.

Take `COc1ccc(NC(=O)CC2C(=O)NC3CCCCC3N2C(=O)c2ccc(F)cc2)cc1` (stereo unspecified): the inhibition was -4.42%.

As to `O=C(NCCCN1CCOCC1)c1cc(-c2ccc(Cl)cc2)on1`, the inhibition is 23.1%.

Take `Cc1cccc(-n2c(O)c(/C=N/N3CCOCC3)c(=O)[nH]c2=S)c1`: the inhibition is -12.5%.

Consider `Fc1ccc(-c2ccc(-c3nn4c(-c5ccco5)nnc4s3)o2)cc1`, for which the inhibition was 26.5% (active).

With `CN(Cc1ccco1)S(=O)(=O)c1nnc(NC(=O)c2ccccc2)s1`, the inhibition was 38.9%.

On to `CCNCc1cc2cc(C)ccc2[nH]c1=O`, for which the inhibition is 12%.

For `O=C(N/N=C/c1cccc(Br)c1)c1ccc(N2CCCC2=O)cc1`, the inhibition was 18.7%.

`Cc1cc(Cl)ccc1OCCCC(=O)Nc1cccc(-n2cnnn2)c1`: the inhibition is -13.8%.

In the case of `COc1ccccc1CNS(=O)(=O)c1ccc2c(c1)NC(=O)CS2`, the inhibition is 17.1%.

As for `COc1cc2c(cc1OC)CN(C(=O)c1cc(S(=O)(=O)N3CCCCC3)ccc1Cl)CC2`, the inhibition was 2%.

For the molecule `C=Cc1ccc(C(=O)N2CCCC(CCC(=O)N3CCN(c4ccccn4)CC3)C2)cc1` (stereo unspecified), the inhibition is 4.52%.

Turning to `Nc1c(Cl)cc(-c2csc(N3CCCC3c3nc4cc(Cl)c(Cl)cc4n3CCOCCO)n2)cc1Cl` (stereo unspecified), the inhibition is -18%.

As for `O=C(COC(=O)C1CCCCC1)Nc1ccc([N+](=O)[O-])cc1`, the inhibition was 30.9%.

`O=C(CN1CCN(c2ccccc2)CC1)Nc1ccc(F)cc1`: the inhibition was 2.65%.

Regarding `O=C(c1ccc[nH]c1=S)N1CCN(S(=O)(=O)c2ccc(Br)cc2Cl)CC1`, the inhibition was -6.76%.

On to `CC1=C(C(=O)NC2CC(C)(C)Cc3c2cnn3-c2ccc(C)cc2)OCCO1` (stereo unspecified), for which the inhibition was -2.9%.

As for `O=C(c1cc(COc2cccc(C(F)(F)F)c2)on1)N1CCSCC1`, the inhibition was 26.5%.

Regarding `O=C(Nc1ccc(NC(=O)c2cccs2)cc1)c1ccc2ccccc2c1`, the inhibition was 24.5%.

Turning to `O=C(NC(=S)Nc1ncccn1)c1ccccc1Br`, the inhibition is 9.32%.

Consider `Cc1cccc(N(C(=O)c2csnn2)C(C(=O)NCc2ccccc2)c2ccncc2)c1` (stereo unspecified), for which the inhibition is -9.04%.

On to `Cc1ccc(NS(=O)(=O)c2ccc(-c3ccc(=O)[nH]n3)o2)c(C)c1`, for which the inhibition was -12.5%.

As for `COc1cccc(/C=C2/SC(=S)N(CC(=O)NC3C=CS(=O)(=O)C3)C2=O)c1` (stereo unspecified), the inhibition was 16.1%.

In the case of `Cc1ccc(C(=O)N/C(=C\c2ccc(F)cc2)C(=O)NCCN2CCOCC2)cc1`, the inhibition was -6.91%.

On to `COc1cccc(C(=O)Nc2cc3c(cc2Br)OCCCO3)c1`, for which the inhibition is 95.9% (active).

With `CC(=O)c1ccc(NC(=O)CCc2nnc3ccc(NCc4ccco4)nn23)cc1`, the inhibition is 49.7% (active).

For the molecule `CN1c2ccc([N+](=O)[O-])cc2C(C)(C)C12C=Cc1cc(C(=O)O)ccc1O2` (stereo unspecified), the inhibition is 6.92%.

Consider `O=C(c1ccc(Cn2cc([N+](=O)[O-])cn2)o1)N1CCCC1`, for which the inhibition is -5.81%.

In the case of `Cc1ccc(NC(=O)c2ccc(Oc3ncccn3)cc2)cc1`, the inhibition is 54.9% (active).

Take `Cc1ccc(NC(=O)C(=O)NCc2ccco2)c(C)c1`: the inhibition is 109% (active).

Regarding `COC(=O)c1ccc(NC(=O)CSc2nncc3ccc(OC)c(OC)c23)cc1`, the inhibition is -11.5%.

As for `CC(=O)c1sc(NC(=O)c2cccc3ccccc23)nc1C`, the inhibition is 31.4%.

For the molecule `CCOC(=O)/C(C#N)=C/c1ccc(N2CCN(Cc3ccccc3)CC2)cc1`, the inhibition was 32.9%.

With `O=C(NCCc1ccccc1)c1ccc(NC2=NC3CS(=O)(=O)CC3S2)cc1` (stereo unspecified), the inhibition is 3.05%.

In the case of `O=C(COC(=O)Cn1cnc2ccccc21)Nc1cccc2c1C(=O)c1ccccc1C2=O`, the inhibition is -13.5%.

On to `Cc1cc(S(=O)(=O)N2CCOCC2)ccc1OCC(=O)N1CCOCC1`, for which the inhibition was 26.1%.

`O=C(NCC(=O)N(Cc1cccs1)C(C(=O)NC1CCCCC1)c1ccco1)c1cccs1` (stereo unspecified): the inhibition was 4.26%.

For the molecule `COc1ccc(C2/C=C\CN(C(=O)c3ccc(C)cc3)C(Cc3ccccc3)C(=O)N2Cc2ccc(F)cc2)cc1` (stereo unspecified), the inhibition is 16.3%.

On to `O=C(CSc1nnc(-c2ccccc2O)o1)NC1CCCCC1`, for which the inhibition is -7.64%.

For the molecule `COc1cccc(/C=N/Nc2ncc(C(F)(F)F)cc2Cl)c1O`, the inhibition was -37.7% (active).

As for `Cc1ccc(-c2cc(C(=O)N3CCC4(CC3)OCCO4)no2)cc1`, the inhibition is 58.1% (active).

On to `CC(=O)c1cc(-c2ccccc2)n(CCC(=O)NC2CCCCCC2)c1C`, for which the inhibition is 10.9%.

`Brc1ccc(-c2n(-c3ccccn3)c3ccccc3[n+]2-c2ccccn2)cc1`: the inhibition is 12.9%.

Regarding `Clc1ccc(-c2nc3ccccn3c2CN2CCSCC2)cc1`, the inhibition is 20.5%.

For `CC(NS(=O)(=O)c1ccc(Br)cc1)C(=O)NCC1CCCO1` (stereo unspecified), the inhibition was 25%.

Take `COC(=O)c1sccc1NS(=O)(=O)c1ccc(F)cc1F`: the inhibition was 11.9%.

As to `CSc1ccc(/C=N\NC(=O)COc2ccc(Cl)cc2Br)cc1`, the inhibition is 59.9%.

For `CN1CCC(CN)(N2CCN(c3ccccc3)CC2)CC1`, the inhibition is -6.52%.

`Cc1ccc(-c2nnc(Nc3ccc(C(=O)N(C)C)cc3)c3ccccc23)cc1S(N)(=O)=O`: the inhibition was 1.45%.

Regarding `C=CCOc1cccc(CNCc2cccnc2)c1`, the inhibition is 29%.

With `O=C(O)c1ccccc1-c1ccccc1C(=O)NCc1cccnc1`, the inhibition was -3.52%.

In the case of `COc1ccc(OC)c(S(=O)(=O)N(C)CC(=O)N2CCN(c3ccccc3)CC2)c1`, the inhibition was -6.69%.

Take `COc1cc(CN2CCCN(C)CC2)c([N+](=O)[O-])cc1OC`: the inhibition is -4.36%.

As to `O=C(Cn1ncc(N2CCCC2)c(Br)c1=O)c1ccc(Cl)cc1`, the inhibition was 37.7% (active).

`O=C(Nc1ccon1)c1sc2ccccc2c1Cl`: the inhibition was 88% (active).

With `CCOC(=O)c1c(-c2ccc(-c3ccccc3)cc2)csc1NC(=O)CCC(=O)O`, the inhibition is -3.4%.

`OC(COc1ccc(F)cc1Cl)CN1CCc2ccccc2C1` (stereo unspecified): the inhibition was 16.9%.

For `COc1ccc(C2=NN(C(=O)c3ccccc3C(=O)O)C(c3ccccc3O)C2)cc1` (stereo unspecified), the inhibition was 162% (active).

As to `O=C1c2ccccc2C(=O)C1c1ccccc1F`, the inhibition is -16.3%.

As for `Cc1cc(S(=O)(=O)NCC(C)C)ccc1OCC(=O)NC1CC1`, the inhibition is -1.92%.

On to `O=C(Nc1nc(-c2ccc(-c3ccccc3)cc2)cs1)c1cnccn1`, for which the inhibition is 34.8% (active).

Turning to `Cc1nn(-c2ccccc2)c(Cl)c1C(=O)Nc1ccccc1`, the inhibition is 108% (active).

As for `O=C(CN1CCN(S(=O)(=O)/C=C/c2ccccc2)CC1)Nc1ccc(N2CCOCC2)cc1`, the inhibition was -7.43%.

Take `Cc1c(S(=O)(=O)NC(C)c2ccccc2)c(=O)n(C)c(=O)n1C` (stereo unspecified): the inhibition is -36.1%.

`CC(C)c1ccc(C(=O)OC2CCOC2=O)cc1` (stereo unspecified): the inhibition is -21.8%.

Regarding `Cc1cccc(C)c1N1C(=O)CN(Cc2ccccc2)C1=S`, the inhibition was -4.26%.

`CCc1cc(=O)oc2c(C)c(OCC(=O)N3CC[C@@]4(O)CCCC[C@H]4C3)ccc12`: the inhibition is -4.55%.

For orientation: inhibition means the change of the read-out against control, counted positive when it falls.
